# Assay results taken from PubChem BioAssay (NCI).
# About 83,000 compounds went through this panel and 20% of them were active in at least one assay; those are over-represented in the sample as a whole.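 Single-dose data. Exposure time 48 hours. Values below 10 considered active.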 Values without a mark were called inactive. Activity calls are given as the source filed them.
# Legend:
# Assay in all cases: NCI-60 one-dose screen, 48 h (100 = growth as untreated, 0 = no growth, -100 = all killed)
# Details in all cases: 10 µM
# NCI-H23 lung = tested on: NCI-H23 lung
# NCI-H226 lung = tested on: NCI-H226 lung
# NCI-H322M lung = tested on: NCI-H322M lung
# HOP-62 NSCLC = tested on: HOP-62 NSCLC
# NCI-H460 lung = tested on: NCI-H460 lung
# HOP-92 NSCLC = tested on: HOP-92 NSCLC
# NCI-H522 lung = tested on: NCI-H522 lung
# A549/ATCC NSCLC = tested on: A549/ATCC NSCLC
# 786-0 renal = tested on: 786-0 renal
# COLO 205 colon = tested on: COLO 205 colon
# DU-145 prostate = tested on: DU-145 prostate
# K-562 leukemia = tested on: K-562 leukemia
# MALME-3M melanoma = tested on: MALME-3M melanoma
# MDA-MB-231 breast = tested on: MDA-MB-231 breast
# RXF 393 renal = tested on: RXF 393 renal
# SF-268 CNS = tested on: SF-268 CNS
# SF-295 CNS = tested on: SF-295 CNS
# SF-539 CNS = tested on: SF-539 CNS
# UACC-257 melanoma = tested on: UACC-257 melanoma
# M14 melanoma = tested on: M14 melanoma
SMILES,growth (NCI-H23 lung),growth (NCI-H226 lung),growth (NCI-H322M lung),growth (HOP-62 NSCLC),growth (NCI-H460 lung),growth (HOP-92 NSCLC),growth (NCI-H522 lung),growth (A549/ATCC NSCLC),growth (786-0 renal),growth (COLO 205 colon),growth (DU-145 prostate),growth (K-562 leukemia),growth (MALME-3M melanoma),growth (MDA-MB-231 breast),growth (RXF 393 renal),growth (SF-268 CNS),growth (SF-295 CNS),growth (SF-539 CNS),growth (UACC-257 melanoma),growth (M14 melanoma)
O=C1NC(=NC2CCCCCC2)N/C1=C\c1ccc2ncoc2c1,19.2%,14.9%,24.5%,36.8%,20.2%,51.3%,12.6%,17%,40.6%,9.19% (active),31.1%,38.1%,66.4%,50.9%,-8.82% (active),35%,47.5%,-2.22% (active),48.7%,64.4%
O=C(Nc1cc(Cl)cc(Cl)c1)Nc1cc(Cl)cc(Cl)c1,-21.1% (active),-37.8% (active),-5.15% (active),-30.3% (active),-16.2% (active),-33.8% (active),-36.1% (active),1.01% (active),-1.4% (active),-98.9% (active),15.2%,-25.5% (active),-40.5% (active),-65.6% (active),-15.1% (active),9.6% (active),-47.9% (active),-46.2% (active),-29.7% (active),-77.9% (active)
COc1cccc2nc(Nc3ccc(F)c(NC(=O)c4ccc(CN5CCN(C)CC5)c(C(F)(F)F)c4)c3)ccc12,-17.8% (active),17%,32.7%,-36.4% (active),-68.8% (active),-22.8% (active),-60.9% (active),18.5%,-66.3% (active),-78.7% (active),6.64% (active),-70.8% (active),-91.3% (active),-37.8% (active),-27.1% (active),22.2%,-84% (active),-93.6% (active),-66.5% (active),-12% (active)
O=C(N/N=C/c1ccc(-c2cccc([N+](=O)[O-])c2)o1)c1[nH]c2ccc(Br)cc2c1-c1ccccc1,17.6%,16.2%,54%,38.7%,9.61% (active),55.7%,-48.4% (active),0.801% (active),5.31% (active),-65.4% (active),6.18% (active),4.74% (active),39%,6.8% (active),26.4%,36%,-15.3% (active),-49.8% (active),41.9%,10.4%
CO[C@@H]1CSSC1Cn1nc(-c2ccc(Oc3ccccc3)cc2)c2c(N)ncnc21 (stereo not given in full),46.4%,31.1%,63%,86.4%,16.5%,35.9%,1.33% (active),35.7%,45.3%,52%,49.8%,4.87% (active),8.55% (active),52.1%,28.8%,39.5%,47.8%,44.1%,10.9%,-90.6% (active)
O=c1cc(-c2ccccc2)oc2cc(OCCCCNCc3ccccc3)cc(O)c12,-73.7% (active),59.6%,57.5%,61%,-73.9% (active),31.8%,34.2%,49.3%,-68.2% (active),-91.8% (active),27.6%,-17.6% (active),-92.6% (active),-12.4% (active),-79.8% (active),43.6%,-93.5% (active),-96.2% (active),-35.6% (active),-75.9% (active)
Brc1ccc(/C=C/c2n(Cc3ccc4ccccc4c3)c3ccccc3[n+]2Cc2ccc3ccccc3c2)cc1,-81.9% (active),-85% (active),7.28% (active),-74.3% (active),-66.2% (active),-89.5% (active),-84.2% (active),10.4%,-95.5% (active),-69.3% (active),3.53% (active),-19.3% (active),-87.8% (active),-95.9% (active),-83.1% (active),-38.3% (active),-65.4% (active),-98.4% (active),-40.3% (active),-31.7% (active)
Nc1nnc(-c2c[nH]c3ccc(F)cc23)c(-c2c[nH]c3ncccc23)n1,86.6%,57.9%,61.1%,57.4%,50.3%,81.8%,52.7%,74%,44%,71.8%,82%,31.9%,71.6%,39.1%,82.8%,80.2%,36.6%,30%,105%,63.5%
